# An excerpt weighted towards active compounds, which were near 3.7% of everything screened.
# MazF activator: increases E. coli MazEF RNase cleavage of RNA; P0AE70; FAM/BHQ RNA-DNA oligo cleavage fluorescence, 5 h; activation, % at 20 µM; 0.32% of 350,000 active; AID 504720; in the data active means activation above about 50%
# Target sequence (P0AE70 whole entry, looked up): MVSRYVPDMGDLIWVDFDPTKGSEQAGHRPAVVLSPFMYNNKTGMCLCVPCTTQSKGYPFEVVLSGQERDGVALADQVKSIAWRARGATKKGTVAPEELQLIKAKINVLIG
# BoNT-F LC inh: BoNT F light chain protease inhibition. 0.22% of 360,000 active. Multiplex microsphere protease cleavage assay, flow cytometry. inhibition, % at 10 µM. AID 588497; in the data active means inhibition above about 35%, passing the limit was not always enough; inconclusive means no clear call, values can overlap the other calls
# Anthrax LF inh2: inhibitors of Bacillus anthracis lethal factor protease; AID 588501; multiplex microsphere protease cleavage assay, LF; inhibition, % at 10 µM; 0.12% of 360,000 active
# Bead autofluor: counter-screen for toxin protease inhibitors: compound fluorescence | fluorescence intensity (no concentration beside the values) | compound autofluorescence counterscreen, microsphere flow cytometry; active compounds read high | 3.1% of 360,000 active; in the data active means fluorescence intensity above about 16000; inconclusive means no clear call, values can overlap the other calls
# BoNT-A LC inh2: inhibitors of Botulinum neurotoxin A light chain protease | multiplex microsphere protease substrate cleavage, flow cytometry | inhibition, % at 10 µM | 0.17% of 360,000 active
# Hits are given with their value; - = inactive; ? = inconclusive; . = no result given. Unless noted, no stated cut-off is given here; in the data, active means inhibition above about 30%; inconclusive means no clear call, values can overlap the other calls; inactive means below that.
SMILES,MazF activator,BoNT-F LC inh,Anthrax LF inh2,Bead autofluor,BoNT-A LC inh2
N#Cc1cc(C#N)c(N2CCN(c3ccccn3)CC2)nc1N,-,-,-,23218,-
CCN(CC)C(=O)CSc1nnc([C@@H](NC(=O)OC(C)(C)C)C(C)C)o1,-,-,-,17771,-
N#CCN1CCC(c2cc(-c3ccco3)n[nH]2)CC1,-,.,.,.,.
[O-][n+]1c2c(c3c4non(O)c4ccc31)CCCC2,-,-,-,-,-
CCN(C(=O)CN1C(=O)S/C(=C\C=C\c2ccccc2)C1=O)C1CCS(=O)(=O)C1 (stereo not given),-,-,-,-,-
CN1C(=O)NC(NC(=O)c2cccs2)(C(F)(F)F)C1=O (stereo not given),-,-,-,-,-
COc1ccccc1NC(=O)CSc1nnc(Cc2cccn2C)n1CCc1ccccc1,-,-,-,24958,-
COC(=O)c1sc(NC(=O)c2c(C)noc2C)nc1C,-,.,.,.,.
Cc1ccc(S(=O)(=O)CCC(=O)OCC(=O)Nc2cc(F)ccc2C)cc1,-,-,-,?,-
CCOC(=O)C1CCCN(CCC(C)c2ccccc2)C1 (stereo not given),-,-,-,21853,-
CCn1cc(CN2CCCC(C(=O)Nc3ccc(-c4cscn4)cc3)C2)c(C)n1 (stereo not given),-,-,-,-,-
Cc1cc(C)c(C(=O)COC(=O)[C@H](C)Nc2ccc(C(F)(F)F)cc2[N+](=O)[O-])c(C)c1,-,-,-,21371,-
Cc1cc(C(=O)N2CCC2(C)C(=O)Nc2cc(C(C)(C)C)nn2C)nn1C (stereo not given),.,-,-,-,-
O=C(CSc1ccc2nnc(-c3ccccc3)n2n1)NCc1ccco1,-,-,-,20999,?
CCN1/C(=C/c2ccc3cccc(C)c3[n+]2CC)Sc2ccccc21,73,-,-,-,79
COc1ccc(CNC(=O)C2CCN(S(=O)(=O)c3ccc4nc5c(c(C(=O)O)c4c3)CCCC5)CC2)cc1,-,-,-,-,-
COc1ccc(Oc2nnnn2-c2ccccc2)cc1,-,-,-,22772,?
CCCC(C(=O)NCc1ccccc1)N(C(=O)Cn1nnc(-c2cccs2)n1)c1ccc2c(c1)OCCO2 (stereo not given),-,-,-,-,-
O=C(O)CN1C(=O)C2C3CCC(C3)C2C1=O (stereo not given),-,-,-,-,-
Cc1ccc2nc(C3CCCN(C(=O)NCc4ccccc4)C3)[nH]c2c1 (stereo not given),-,-,-,-,-
COC(=O)Nc1nc(C)c(C(=O)c2ccccc2)s1,-,-,-,-,-
O=C(NC1(C(F)(F)F)NC(=O)N(Cc2ccco2)C1=O)c1cccs1 (stereo not given),-,-,-,20774,-
CC(C)NC(=O)c1ccc2c(=O)n(CC3CCCO3)c(=S)[nH]c2c1 (stereo not given),-,-,-,-,-
COc1cc(-c2noc(CCCC(=O)NCc3ccco3)n2)cc(OC)c1OC,-,-,-,21043,-
Cc1ccc(C)c(N2CCN(C(=O)c3ccc4c(c3)c(C)c(C)n4C)CC2)c1,-,-,-,-,-
SMILES,MazF activator,BoNT-F LC inh,Anthrax LF inh2,Bead autofluor,BoNT-A LC inh2
Cc1ccc(CNC(=O)CCc2c(C)nn(-c3ccc(N4CCOCC4)nn3)c2C)cc1,-,-,-,-,-
O=C(CN1CCN(Cc2ccccc2)C1=O)NCCCN1CCOCC1,-,-,-,-,-
CCC1(C)Cc2c(sc3nn[nH]c(=O)c23)CO1 (stereo not given),-,-,-,16707,-
CCOC(=O)c1sc(NC(=O)c2ccc(=O)[nH]c2)nc1C,-,36.9,-,-,-
CCSc1ncc(Cl)c(C(=O)Nc2sc3c(c2C(=O)NCc2cccnc2)CCCC3)n1,111.9,-,-,-,-
CCOc1nc(C)cc(C)c1S(=O)(=O)c1cccc(Cl)c1,-,-,-,-,-
Cc1cccc2[nH]c3c(N4CCC5(CC4)OCCO5)ncnc3c12,-,-,-,22045,?
Cc1ccnc(NS(=O)(=O)c2ccc(NC(=O)c3ccc4c(c3)OCCO4)cc2)n1,-,-,-,-,-
CC(C)C(C(=O)NCC1CCCO1)N(Cc1ccccc1)C(=O)CNS(=O)(=O)c1ccccc1 (stereo not given),-,-,-,-,-
Cn1c(C(=O)N2CCN(c3cccc(C(F)(F)F)c3)CC2)cc2sccc21,-,-,-,21909,-
COC(=O)[C@H](Cc1ccccc1)N(C)S(=O)(=O)c1cccc(S(=O)(=O)N(C)[C@@H](Cc2ccccc2)C(=O)OC)c1,-,-,-,-,-
Cc1ccc(S(=O)(=O)Nc2ccc3c(c2)nc2n3CCN(Cc3ccccc3)C2)cc1,-,-,-,18646,-
Cc1ccc(SCC(=O)NC2CCCCCC2)cc1,-,-,-,-,-
C=CCn1c(SCC(=O)O)nc2sc(CC)cc2c1=O,-,-,-,-,-
CN(C)c1ccc(NC(=O)c2sc(SCC(=O)Nc3ccc(Br)cc3)nc2N)cc1,-,-,-,-,-
CCOC(=O)N1CCN(c2ncnc3c2oc2nc(C(C)C)c4c(c23)CCC4)CC1,55,-,-,20792,-
C[C@@H]1CN([C@@H](C)CO)S(=O)(=O)c2ccc(Br)cc2O[C@H]1CN(C)C(=O)C1CCC1,-,-,-,-,-
CCOc1ccc(NC(=S)NC(=O)c2cccnc2)c([N+](=O)[O-])c1,-,?,-,-,-
COc1ccc(-c2csc(N(Cc3ccccc3)C(=O)COc3ccc(Cl)cc3)n2)cc1,-,-,-,-,-
Cc1cc(C)nc(NS(=O)(=O)c2ccc(NC(=O)c3cccs3)cc2)n1,-,-,-,-,-
Cc1ccc(S(=O)(=O)CC(CN2CCOCC2)N2CCOCC2)cc1 (stereo not given),-,-,-,-,-
COC(=O)c1ccc(/C=N\N2CCN(Cc3ccc(C)cc3)CC2)cc1,-,-,-,16594,?
CN(CC(=O)Nc1ccccc1C(=O)N1CCCC1)S(=O)(=O)c1ccc(Br)cc1,-,-,-,24180,-
O=C(O)CC(NC(=O)Cc1ccccc1)c1cc([N+](=O)[O-])ccc1Cl (stereo not given),-,-,-,-,-
Cc1nc2ccccc2c(=O)n1NC(=O)c1c(O)c2c(n(CC(C)C)c1=O)CCCC2,-,-,-,19971,-
SMILES,MazF activator,BoNT-F LC inh,Anthrax LF inh2,Bead autofluor,BoNT-A LC inh2
O=C(CCCN1C(=O)c2ccccc2C1=O)Nc1ccc(S(=O)(=O)N2CCCCC2)cc1,-,-,-,-,-
CC(=O)Nc1cccc(-c2ccnc3c2CC(C)(C(=O)NCc2cccs2)O3)c1 (stereo not given),.,-,-,-,-
C=C(C)CSc1nnc([C@@H](N)Cc2ccccc2)o1,-,?,-,-,?
CC(=O)Nc1ccc(S(=O)(=O)NCc2ccc3[nH]c(C)cc3c2)cc1,-,-,-,-,53
CCN(CC)C1=NC(=[N+](CC)CC)c2ccccc21,-,-,-,17474,-
COc1ccccc1-c1nnc(SCC(=O)Nc2c(Cl)cccc2Cl)o1,-,-,-,19236,-
COC(=O)[C@H](Cc1ccccc1)NC(=O)NCc1cccs1,-,-,-,19692,-
Cc1ccc(C)c(CSc2nnc(-c3cccnc3)o2)c1,-,-,-,24006,?
O=C(NCCCN1CCOCC1)c1cccs1,-,-,-,19558,?
CCOc1ccc(OCCNC2CCCC2)cc1,-,-,-,22478,?
O=S(=O)(Nc1nc2ccccc2nc1NCCN1CCOCC1)c1cccc(Cl)c1,-,-,-,-,-

# Source: PubChem (several laboratories)
